# Assay results from the supplement of paper PMC10849652.
# Targets with a hit are over-represented here; the source holds about 8,800 in all. About 0.5% of all pairs of compound and target were hits. Values without a mark were called inactive.
# Columns and labels:
# Experiment in all cases: log2 fold change, soluble protein after heating vs DMSO (PISA); higher = thermal stabilisation; K562 lysate, 10 uM; active = over 0.2 and 3.5 SD of the protein, either way, in both replicates (recomputed)
# [1] = compound: C1=CC=C(C=C1)[C@H](COC2=CC3=C(C=C2)NC(=O)N3)NC(=O)C4=CC=CN(C4=O)CC5=CC(=C(C=C5)F)F
# In short: (§1)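 Pellets of K562 cells were dounce-homogenised in PBS pH 7.4 with 1 mM MgCl2, and the crude extract was held at 1 mg/mL protein for a 30 min treatment with 10 μM compound. Aliquots were heated for 3 min over 48°C-58°C and pooled before NP-40 was added to 0.5% at 4°C. The supernatant from 21,000xg for 90 min was quantified by TMTpro 16plex LC-MS/MS with channel sums equalised. Values are reported from duplicates as log-two fold change in thermal stability relative to solvent controls.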
# [2] = compound: CC1=C(SC2=C1C(=N[C@H](C3=NN=C(N32)C)CC(=O)N)C4=CC=C(C=C4)Cl)C
# In short: as §1
# [3] = compound: CC1=C2C(=CC=C1)N=C(N(C2=O)C3=CC=CC=C3C)CN4C=NC5=C(N=CN=C54)N
# In short: as §1
# [4] = compound: Cc1sc2c(c1C)C(c1ccc(Cl)cc1)=N[C@@H](CC(=O)OC(C)(C)C)c1nnc(C)n1-2
# In short: as §1
# [5] = compound: c1ccc([C@@H]2C[C@H]2NC2CCNCC2)cc1
# In short: as §1
# Sequence of UniProt O94762 (O94762 whole entry, looked up): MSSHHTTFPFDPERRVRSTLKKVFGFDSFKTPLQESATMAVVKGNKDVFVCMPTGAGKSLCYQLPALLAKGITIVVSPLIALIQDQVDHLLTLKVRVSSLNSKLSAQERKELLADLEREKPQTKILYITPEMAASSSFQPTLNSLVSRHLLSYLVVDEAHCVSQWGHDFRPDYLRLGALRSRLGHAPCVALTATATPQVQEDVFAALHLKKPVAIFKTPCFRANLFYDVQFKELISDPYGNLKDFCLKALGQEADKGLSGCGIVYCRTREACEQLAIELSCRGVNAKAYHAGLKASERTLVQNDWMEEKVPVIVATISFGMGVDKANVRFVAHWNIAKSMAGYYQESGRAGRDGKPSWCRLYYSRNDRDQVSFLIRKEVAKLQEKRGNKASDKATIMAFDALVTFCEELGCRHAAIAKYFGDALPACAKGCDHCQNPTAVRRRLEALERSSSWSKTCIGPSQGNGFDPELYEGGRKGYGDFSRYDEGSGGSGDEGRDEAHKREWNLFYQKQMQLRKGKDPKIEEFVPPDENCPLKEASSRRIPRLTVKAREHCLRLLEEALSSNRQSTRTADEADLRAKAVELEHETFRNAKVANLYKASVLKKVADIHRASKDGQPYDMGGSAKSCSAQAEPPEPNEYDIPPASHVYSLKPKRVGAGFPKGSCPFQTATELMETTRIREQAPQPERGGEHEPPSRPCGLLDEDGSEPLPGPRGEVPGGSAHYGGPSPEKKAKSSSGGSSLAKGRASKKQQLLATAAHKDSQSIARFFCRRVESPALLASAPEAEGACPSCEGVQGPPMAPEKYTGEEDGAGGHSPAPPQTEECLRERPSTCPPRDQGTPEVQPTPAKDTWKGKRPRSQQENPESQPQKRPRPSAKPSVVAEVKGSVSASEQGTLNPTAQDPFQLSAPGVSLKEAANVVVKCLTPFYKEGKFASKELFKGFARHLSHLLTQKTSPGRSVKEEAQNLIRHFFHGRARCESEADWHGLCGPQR
# Sequence of UniProt O15541 (O15541 whole entry, looked up): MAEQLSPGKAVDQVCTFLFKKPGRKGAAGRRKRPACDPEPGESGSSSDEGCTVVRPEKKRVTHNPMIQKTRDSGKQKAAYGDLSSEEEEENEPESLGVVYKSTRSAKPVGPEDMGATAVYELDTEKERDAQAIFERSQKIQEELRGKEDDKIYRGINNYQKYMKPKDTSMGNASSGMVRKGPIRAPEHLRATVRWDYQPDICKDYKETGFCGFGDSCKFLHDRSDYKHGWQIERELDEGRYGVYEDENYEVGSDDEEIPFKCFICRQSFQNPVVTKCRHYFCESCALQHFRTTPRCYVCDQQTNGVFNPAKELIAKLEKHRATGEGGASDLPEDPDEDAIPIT
# Sequence of UniProt Q8TEB9 (Q8TEB9 whole entry, looked up): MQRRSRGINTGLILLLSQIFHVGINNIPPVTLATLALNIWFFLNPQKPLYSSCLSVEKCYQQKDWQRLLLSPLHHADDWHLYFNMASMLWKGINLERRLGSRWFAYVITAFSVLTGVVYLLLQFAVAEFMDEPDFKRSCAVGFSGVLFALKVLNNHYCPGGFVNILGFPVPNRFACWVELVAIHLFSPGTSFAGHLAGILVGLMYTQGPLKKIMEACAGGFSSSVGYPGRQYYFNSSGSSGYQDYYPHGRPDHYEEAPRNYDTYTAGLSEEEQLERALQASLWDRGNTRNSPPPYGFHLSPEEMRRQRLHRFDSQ
# Sequence of UniProt Q9UKL0 (Q9UKL0 whole entry, looked up): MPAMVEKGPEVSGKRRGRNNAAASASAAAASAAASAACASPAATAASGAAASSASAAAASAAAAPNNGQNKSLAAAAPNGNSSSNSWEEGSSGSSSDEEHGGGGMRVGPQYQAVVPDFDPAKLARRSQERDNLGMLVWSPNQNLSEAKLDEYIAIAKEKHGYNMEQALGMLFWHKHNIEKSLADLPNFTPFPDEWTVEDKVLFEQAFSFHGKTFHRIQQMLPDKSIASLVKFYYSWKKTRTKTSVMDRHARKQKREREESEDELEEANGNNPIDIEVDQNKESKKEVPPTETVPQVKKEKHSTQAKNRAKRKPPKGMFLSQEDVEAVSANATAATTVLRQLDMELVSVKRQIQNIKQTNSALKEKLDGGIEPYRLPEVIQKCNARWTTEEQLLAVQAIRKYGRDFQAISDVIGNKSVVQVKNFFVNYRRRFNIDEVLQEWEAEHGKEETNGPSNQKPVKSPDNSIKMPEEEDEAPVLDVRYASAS
# Sequence of UniProt Q99496 (Q99496 whole entry, looked up): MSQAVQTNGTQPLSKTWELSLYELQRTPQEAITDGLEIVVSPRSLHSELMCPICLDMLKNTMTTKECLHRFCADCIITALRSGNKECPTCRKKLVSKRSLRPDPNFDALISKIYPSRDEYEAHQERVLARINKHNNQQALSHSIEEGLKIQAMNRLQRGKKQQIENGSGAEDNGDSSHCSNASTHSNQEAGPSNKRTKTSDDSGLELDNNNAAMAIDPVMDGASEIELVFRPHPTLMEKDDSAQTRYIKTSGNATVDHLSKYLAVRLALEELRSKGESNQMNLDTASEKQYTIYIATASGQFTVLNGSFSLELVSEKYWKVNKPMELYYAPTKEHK
# Sequence of UniProt Q96JX3 (Q96JX3 whole entry, looked up): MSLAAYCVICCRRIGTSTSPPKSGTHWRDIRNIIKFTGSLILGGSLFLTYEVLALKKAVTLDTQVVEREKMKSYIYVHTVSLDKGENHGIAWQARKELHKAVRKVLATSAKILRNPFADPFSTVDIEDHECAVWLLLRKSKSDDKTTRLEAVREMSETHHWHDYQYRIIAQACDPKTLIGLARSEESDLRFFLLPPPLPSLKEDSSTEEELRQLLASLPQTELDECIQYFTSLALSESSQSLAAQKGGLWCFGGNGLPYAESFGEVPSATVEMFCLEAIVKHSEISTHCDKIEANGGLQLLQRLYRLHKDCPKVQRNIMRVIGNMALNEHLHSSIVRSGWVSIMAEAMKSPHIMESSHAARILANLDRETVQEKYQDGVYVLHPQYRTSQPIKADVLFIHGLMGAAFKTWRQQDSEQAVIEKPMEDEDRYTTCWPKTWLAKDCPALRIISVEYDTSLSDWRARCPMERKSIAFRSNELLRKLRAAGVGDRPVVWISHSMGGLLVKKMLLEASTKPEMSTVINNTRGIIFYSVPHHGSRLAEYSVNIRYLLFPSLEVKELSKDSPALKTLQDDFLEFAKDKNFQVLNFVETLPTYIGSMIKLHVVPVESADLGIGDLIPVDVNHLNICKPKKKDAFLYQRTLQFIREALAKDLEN
# Sequence of UniProt P52756 (P52756 whole entry, looked up): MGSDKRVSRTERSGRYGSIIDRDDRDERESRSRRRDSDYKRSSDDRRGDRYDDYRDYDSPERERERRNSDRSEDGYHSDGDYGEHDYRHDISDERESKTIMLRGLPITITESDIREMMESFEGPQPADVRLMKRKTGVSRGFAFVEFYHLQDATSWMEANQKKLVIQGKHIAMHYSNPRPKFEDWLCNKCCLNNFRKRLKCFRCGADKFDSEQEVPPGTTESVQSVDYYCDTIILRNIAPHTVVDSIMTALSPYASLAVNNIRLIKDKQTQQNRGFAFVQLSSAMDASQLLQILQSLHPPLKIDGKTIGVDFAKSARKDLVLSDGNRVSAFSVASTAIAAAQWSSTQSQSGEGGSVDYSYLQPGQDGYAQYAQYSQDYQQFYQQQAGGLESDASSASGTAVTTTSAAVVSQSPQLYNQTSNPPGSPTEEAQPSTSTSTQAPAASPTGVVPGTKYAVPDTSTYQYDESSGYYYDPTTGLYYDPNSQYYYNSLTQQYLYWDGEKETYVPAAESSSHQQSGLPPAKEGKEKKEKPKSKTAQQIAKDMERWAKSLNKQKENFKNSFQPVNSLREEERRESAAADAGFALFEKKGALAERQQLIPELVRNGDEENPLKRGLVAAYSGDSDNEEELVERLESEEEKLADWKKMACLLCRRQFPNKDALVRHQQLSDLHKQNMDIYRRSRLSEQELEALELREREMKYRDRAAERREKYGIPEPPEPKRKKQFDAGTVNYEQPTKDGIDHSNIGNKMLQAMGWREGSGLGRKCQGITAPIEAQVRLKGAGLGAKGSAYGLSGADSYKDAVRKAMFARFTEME
# Sequence of UniProt Q5TBB1 (Q5TBB1 whole entry, looked up): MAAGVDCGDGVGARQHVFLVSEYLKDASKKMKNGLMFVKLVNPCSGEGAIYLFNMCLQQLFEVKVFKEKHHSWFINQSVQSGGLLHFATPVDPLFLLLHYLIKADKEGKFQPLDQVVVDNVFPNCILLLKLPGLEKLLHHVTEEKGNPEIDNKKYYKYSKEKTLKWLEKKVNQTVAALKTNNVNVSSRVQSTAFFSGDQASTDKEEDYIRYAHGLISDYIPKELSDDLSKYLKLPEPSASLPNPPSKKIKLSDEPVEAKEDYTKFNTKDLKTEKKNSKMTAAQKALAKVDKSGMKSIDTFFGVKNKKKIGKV
# Sequence of UniProt Q8NC42 (Q8NC42 whole entry, looked up): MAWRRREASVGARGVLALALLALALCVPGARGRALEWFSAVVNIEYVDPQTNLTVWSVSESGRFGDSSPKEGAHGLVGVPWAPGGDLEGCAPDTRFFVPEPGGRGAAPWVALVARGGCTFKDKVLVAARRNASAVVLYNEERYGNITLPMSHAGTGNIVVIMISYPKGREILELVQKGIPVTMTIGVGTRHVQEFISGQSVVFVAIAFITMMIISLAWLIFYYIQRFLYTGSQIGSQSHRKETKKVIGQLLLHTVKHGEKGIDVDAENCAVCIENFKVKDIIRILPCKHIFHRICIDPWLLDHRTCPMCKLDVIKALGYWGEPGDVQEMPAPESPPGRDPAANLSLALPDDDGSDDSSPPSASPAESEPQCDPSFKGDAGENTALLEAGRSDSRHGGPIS
# Sequence of UniProt P61586 (P61586 whole entry, looked up): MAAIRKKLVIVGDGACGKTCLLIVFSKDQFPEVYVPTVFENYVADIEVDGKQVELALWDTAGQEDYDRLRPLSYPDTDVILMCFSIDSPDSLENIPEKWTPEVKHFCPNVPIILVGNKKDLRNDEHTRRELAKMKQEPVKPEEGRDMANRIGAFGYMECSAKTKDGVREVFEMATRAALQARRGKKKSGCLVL
# Sequence of UniProt P60059 (P60059 whole entry, looked up): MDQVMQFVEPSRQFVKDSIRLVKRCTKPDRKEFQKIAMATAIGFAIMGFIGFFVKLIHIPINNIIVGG
Target,log2 fold change [1],log2 fold change [2],log2 fold change [3],log2 fold change [4],log2 fold change [5]
RNF113A (UniProt O15541),0.047,-0.022,-0.018,-0.065,-0.066
RCOR1 (UniProt Q9UKL0),-0.034,0.03,-0.003,-0.023,0.494 (active)
RDH14 (UniProt Q9HBH5),0.123,-0.016,-0.076,0.102,-0.058
RHOA (UniProt P61586),0.177,0.06,0.038,0.02,0.07
SAMHD1 (UniProt Q9Y3Z3),0.005,0.002,-0.018,0.051,-0.002
RCOR3 isoform 3 (UniProt Q9P2K3),-0.026,0.009,0.046,0.011,0.394 (active)
RBBP8 isoform 2 (UniProt Q99708),-0.031,-0.133,0.093,0.046,-0.014
RANBP6 (UniProt O60518),0.013,-0.047,0.046,0.074,0.005
RECQL5 (UniProt O94762),-0.081,0.014,0.011,-0.174,0.064
RALGAPB isoform 3 (UniProt Q86X10),0.107,0.05,–,0.189,0.153
RNASEH2B (UniProt Q5TBB1),0.056,-0.008,-0.032,0.038,0.049
RHBDD1 (UniProt Q8TEB9),-0.032,0.058,-0.117,–,0.039
RNF149 (UniProt Q8NC42),-0.015,0.022,-0.138,-0.081,0
RNF24 isoform 2 (UniProt Q9Y225),-0.219,0.037,–,–,-0.115
RHOU (UniProt Q7L0Q8),–,–,0.065,-0.1,-0.015
RNF17 (UniProt Q9BXT8),-0.241,1 (active),–,0.129,0.451
RAP1B (UniProt F5GZG1),-0.082,-0.124,0.023,-0.019,-0.282
RXRA (UniProt P19793),–,–,–,0.167,-0.149
RMI2 (UniProt Q96E14),–,–,-0.18,0.079,–
RECQL4 (UniProt O94761),0.002,-0.012,0.073,-0.011,0.154
SEMA4G isoform 2 (UniProt Q9NTN9),–,–,0.105,0.021,0.066

Target,log2 fold change [1],log2 fold change [2],log2 fold change [3],log2 fold change [4],log2 fold change [5]
RDH11 (UniProt Q8TC12),–,–,0.064,0.069,-0.085
RFWD3 (UniProt Q6PCD5),-0.058,0.132,0,-0.072,0.049
RAD54L (UniProt Q92698),-0.013,-0.031,–,-0.299,-1.06 (active)
RNF2 (UniProt Q99496),–,–,0.03,-0.091,0.343
RCAN1 (UniProt P53805),0.141,-0.074,-0.063,-0.026,0.026
SCNM1 (UniProt Q9BWG6),–,–,–,-0.332,0.014
SERAC1 (UniProt Q96JX3),-0.122,0.145,–,0.11,0.065
RNPC3 (UniProt Q96LT9),–,–,–,-0.029,-0.034
RXRB isoform 3 (UniProt P28702),-0.214,-0.018,-0.151,-0.057,0.06
RETREG2 (UniProt Q8NC44),-0.095,0.016,0.084,–,0.004
SEC16A isoform 3 (UniProt O15027),–,–,–,-0.006,–
RBM45 (UniProt Q8IUH3),–,–,–,–,-0.026
S100A6 (UniProt P06703),–,–,-0.084,-0.1,0.104
SATB2 (UniProt Q9UPW6),–,–,-0.019,0.021,-0.045
RNASEH1 (UniProt O60930),–,–,–,–,0.11
RYR1 (UniProt P21817),-0.011,-0.028,–,-0.093,-0.055
RUFY2 isoform 1 (UniProt Q8WXA3),-0.28,-0.106,-0.087,–,-0.111
RPS6KA5 (UniProt O75582),–,–,-0.084,-0.024,-0.017
RBM5 (UniProt P52756),-0.074,0.08,0.062,0.146,0.103
SEC61G (UniProt P60059),0.269,-0.063,-0.016,-0.065,-0.225
"QSER1, A0A3B3IRW6",–,–,0.047,-0.027,–
